Hit rate of the full screen: of about 3,200 compounds, about 300 (9.4%) showed activity. The list comes from a sample in which actives are over-represented; it also holds similar structures and randomly drawn compounds. Values without a mark were called inactive.
System: A673/TR/shEF
Test: cell viability (LOESS-normalised, relative to median of negative controls) (log2 ratio); higher = more viable cells (less compound effect), active = hit call of the paper (over 3 MAD below the median)
Details: treatment time: 72 h
In short: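 For three days, A673/TR/shEF Ewing sarcoma cells in 384-well plates (1,500 per well) were treated with library compounds at two or more concentrations or with DMSO controls, after doxycycline had been added or withheld 24 h beforehand to induce EWS-FLI1 shRNA knockdown. Viability was read by CellTiter-Glo luminescence on an Envision reader. The data were LOESS-corrected per plate, divided by the median of negative controls and log2-transformed.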

[1] = 0.103 µM, library screen: screen3, EWS-FLI1 expression: high (no doxycycline)
[2] = 0.103 µM, library screen: screen3, EWS-FLI1 expression: low (doxycycline-induced shRNA knockdown)
[3] = 0.308 µM, library screen: screen3, EWS-FLI1 expression: high (no doxycycline)
[4] = 0.308 µM, library screen: screen3, EWS-FLI1 expression: low (doxycycline-induced shRNA knockdown)
[5] = 0.926 µM, library screen: screen3, EWS-FLI1 expression: high (no doxycycline)
[6] = 0.926 µM, library screen: screen3, EWS-FLI1 expression: low (doxycycline-induced shRNA knockdown)
[7] = 2.8 µM, library screen: screen3, EWS-FLI1 expression: high (no doxycycline)
[8] = 2.8 µM, library screen: screen3, EWS-FLI1 expression: low (doxycycline-induced shRNA knockdown)
[9] = 8.3 µM, library screen: screen3, EWS-FLI1 expression: high (no doxycycline)
[10] = 8.3 µM, library screen: screen3, EWS-FLI1 expression: low (doxycycline-induced shRNA knockdown)
[11] = 25 µM, library screen: screen3, EWS-FLI1 expression: high (no doxycycline)
[12] = 25 µM, library screen: screen3, EWS-FLI1 expression: low (doxycycline-induced shRNA knockdown)
[13] = 0.25 µM, library screen: screen1, EWS-FLI1 expression: high (no doxycycline)
[14] = 0.25 µM, library screen: screen1, EWS-FLI1 expression: low (doxycycline-induced shRNA knockdown)
[15] = 2.5 µM, library screen: screen1, EWS-FLI1 expression: high (no doxycycline)
[16] = 2.5 µM, library screen: screen1, EWS-FLI1 expression: low (doxycycline-induced shRNA knockdown)

CCCCCCOC(=O)/N=C(/N)c1ccc(NCc2nc3cc(C(=O)N(CCC(=O)OCC)c4ccccn4)ccc3n2C)cc1
cell viability (log2) [1]: -0.0699
cell viability (log2) [2]: -0.0234
cell viability (log2) [3]: -0.0119
cell viability (log2) [4]: -0.019
cell viability (log2) [5]: 0.046
cell viability (log2) [6]: -0.0404
cell viability (log2) [7]: -0.0778
cell viability (log2) [8]: 0.0123
cell viability (log2) [9]: -0.0381
cell viability (log2) [10]: 0.0285
cell viability (log2) [11]: -0.441 (active)
cell viability (log2) [12]: 0.0312

Cn1c(CNc2ccc(C(=N)N)cc2)nc2cc(C(=O)N(CCC(=O)O)c3ccccn3)ccc21
cell viability (log2) [1]: 0.00826
cell viability (log2) [2]: 0.00201
cell viability (log2) [3]: 0.0563
cell viability (log2) [4]: 0.0276
cell viability (log2) [5]: 0.0456
cell viability (log2) [6]: 0.123
cell viability (log2) [7]: -0.0294
cell viability (log2) [8]: 0.0652
cell viability (log2) [9]: 0.0628
cell viability (log2) [10]: 0.0736
cell viability (log2) [11]: 0.0838
cell viability (log2) [12]: 0.0437

CCN(CC)S(=O)(=O)c1ccc(C(=O)N(CCC(=O)OC)c2ccccn2)cc1
cell viability (log2) [13]: 0.0834
cell viability (log2) [14]: 0.147
cell viability (log2) [15]: 0.162
cell viability (log2) [16]: 0.127

NCCCCCN
cell viability (log2) [13]: 0.0699
cell viability (log2) [14]: 0.0406
cell viability (log2) [15]: 0.114
cell viability (log2) [16]: 0.103

Cc1coc2ccccc2c1=O
cell viability (log2) [13]: 0.143
cell viability (log2) [14]: 0.1
cell viability (log2) [15]: 0.138
cell viability (log2) [16]: 0.165

CC1=CC(=O)CC(C)(C)[C@@]1(O)/C=C/C(C)=C\C(=O)O
cell viability (log2) [13]: 0.103
cell viability (log2) [14]: 0.084
cell viability (log2) [15]: 0.143
cell viability (log2) [16]: 0.165

CC(=O)O[C@@H]1CC2C(C)(C)CCC(=O)[C@]2(C)C2CC[C@@]3(C)[C@H](c4ccoc4)OC(=O)C4OC43[C@@]21C (some centres not stated)
cell viability (log2) [13]: 0.0305
cell viability (log2) [14]: 0.0828
cell viability (log2) [15]: 0.127
cell viability (log2) [16]: 0.0866

O=C(NC(C(=O)N1CCCCC1)=C1CCCCC1)c1ccccc1
cell viability (log2) [13]: 0.107
cell viability (log2) [14]: 0.0798
cell viability (log2) [15]: 0.0724
cell viability (log2) [16]: 0.127

COC(=O)C1=C(C)N=c2s/c(=C/c3ccc(OC)cc3OC)c(=O)n2C1c1cccs1 (configuration not stated)
cell viability (log2) [13]: 0.0522
cell viability (log2) [14]: 0.13
cell viability (log2) [15]: 0.0666
cell viability (log2) [16]: 0.065

CCCCCCCCc1ccc(CCC(N)(CO)CO)cc1
cell viability (log2) [1]: 0.0814
cell viability (log2) [2]: 0.0528
cell viability (log2) [3]: 0.0332
cell viability (log2) [4]: -0.0148
cell viability (log2) [5]: 0.0328
cell viability (log2) [6]: 0.0341
cell viability (log2) [7]: 0.00825
cell viability (log2) [8]: 0.0473
cell viability (log2) [9]: -0.0193
cell viability (log2) [10]: 0.0563
cell viability (log2) [11]: -0.341 (active)
cell viability (log2) [12]: -0.161 (active)

CCCCCCCCCCCC1=C(O)C(=O)C=C(O)C1=O
cell viability (log2) [13]: 0.161
cell viability (log2) [14]: 0.0381
cell viability (log2) [15]: 0.097
cell viability (log2) [16]: 0.0519

CC(=O)O[C@H]1C[C@@H](OC(C)=O)C(C)(C)C2CC(=O)[C@]3(C)C(CC[C@@]4(C)[C@H](c5ccoc5)OC(=O)[C@H]5O[C@]543)[C@]21C (some centres not stated)
cell viability (log2) [13]: 0.116
cell viability (log2) [14]: 0.174
cell viability (log2) [15]: 0.177
cell viability (log2) [16]: 0.123
